About 4,300 (8.3%) of roughly 52,000 compounds were called active. This is one part of a sample in which actives are shown more often than they occur. A number with no mark means an inactive call. Cut-off read from the data, not from the text of the source: active = survival mostly below about 52% (no sharp cut-off); inactive = mostly above about 56%.

The experiment concerns DeltatarO mutant. Nature of the experiment: growth inhibition of S. aureus wild type versus tarO mutant, primary screen, teichoic acid synthesis inhibitors, RN4220, OD600 (AID 463173). The note with it: OD600, 18 h, active compounds read low, screened at 18.75 µg/mL (by protocol).
On to `CCN(c1cc(C)cc(C)c1)S(=O)(=O)c1nnc(NC(=O)c2ccccc2C)s1`, for which the survival is 49%.
The figure for `CCN(CC)C(=O)C1CCN(Cc2cccc(OC)c2OC)CC1` is 99%; for `COC(=O)c1ccc(Cn2c(SCc3ccc(F)cc3)nc3ccncc32)cc1` it is 54%; for `O=C(CCn1c(=O)c2cccn2c2ccc(F)cc21)NCCc1ccc(Cl)cc1` it is 50%.
The figure for `CCOC(=O)c1cc2c(=O)n3ccccc3nc2n(Cc2ccco2)c1=NC(=O)c1ccc(C(C)(C)C)cc1` is 36% (active); for `Cc1ccc(S(=O)(=O)N(CC(=O)Nc2ccc(C(C)C)cc2)Cc2ccccc2)cc1` it is 54%.
With `CCc1ccc2occ(CC(=O)Nc3c(C(=O)Nc4ccc(OC)cc4)oc4ccccc34)c2c1`, the survival is 84%.
Next, `Cc1cccc(S(=O)Cc2ccc(C(=O)NC3CCCCCC3)o2)c1` (configuration not stated): 81%; `COc1ccc(S(=O)(=O)Nc2cc3c(C(=O)OC(C)C)c(C)oc3c3ccccc23)cc1`: 38% (active); `Nc1nc(CC(=O)NN=C2CCCCCC2)cs1`: 65%.
Next, `CCn1c(CNc2ccc(C)cc2)nnc1SCc1ccccc1`: 115%; `CCOc1ccc(NC(=O)CCNS(=O)(=O)c2cccc3nsnc23)cc1`: 52%.
The figure for `Cc1cc(NS(=O)(=O)c2ccc3nc(-c4ccccc4)[nH]c3c2)ccc1Br` is -2% (active); for `CC(C)(C)OC(=O)N/N=C/c1cccc(O)c1` it is 79%.
Turning to `COc1ccc(-c2nn(C)c3sc(C(=O)N4CCN(c5cc(Cl)ccc5C)CC4)cc23)cc1OC`, the survival is 103%.
Next, `Cc1ccc(-n2c(=O)c3c(c4cc(C)ccc4n3C)n(CC(=O)Nc3cc(C)cc(C)c3)c2=O)cc1`: 105%; `CC1=C(C#N)C(=O)NC(C)(C)C1`: 76%.
The figure for `COc1ccc(-c2noc(N3CCC(C(=O)N4CCN(c5ccccc5OC)CC4)CC3)n2)cc1` is 61%; for `Cc1ccc(CNc2ccc(-c3nc(-c4ccncc4)no3)cc2[N+](=O)[O-])cc1` it is 39% (active); for `Cc1ccc(N2CCN(c3nc4ccc(C(=O)c5ccccc5)cc4n4cnnc34)CC2)c(C)c1` it is 82%.
The figure for `CCN(C(=O)Cc1nc(-c2ccc(OC)cc2)no1)c1cccc(Cl)c1` is 83%.
For the compound `CC1CCN(c2oc(-c3ccc(COc4ccccc4)o3)nc2C#N)CC1`, the survival is 51%.
Next, `CCCN(CCC)CC(O)Cn1cc(/C=C/C(=O)c2ccc(OCC)cc2)c2ccccc21` (configuration not stated): 11% (active); `COc1ccc(N2CCN(C(=O)CSc3c4c(nc5ccc(Cl)cc35)CCCC4)CC2)cc1`: 35% (active); `CCOc1ccccc1-c1cc(C(=O)N/N=C(\C)c2ccco2)[nH]n1`: 85%.
Next, `Cc1nonc1OCCn1nnc(N)n1`: 95%; `CCC(=O)N(Cc1cc(=O)[nH]c2ccccc12)C1CCCCC1`: 69%; `O=C(CCSCc1ccccc1Cl)NCCc1ccccc1`: 71%.
The figure for `Cc1ccc(CNC(=O)Cn2c(=O)n(Cc3ccc(F)cc3)c(=O)c3sc4ccccc4c32)cc1` is 92%.
On to `CC(C)N(C(=O)Cn1cc(S(=O)(=O)Cc2ccc(C(F)(F)F)cc2)c2ccccc21)C(C)C`, for which the survival was 54%.
The figure for `CC(C)N(C(=O)CSc1nnc(CSc2ncccn2)n1C)C(C)C` is 58%; for `CCOc1ccccc1NC(=O)NC1(C(=O)NCc2ccco2)CCCCC1` it is 84%; for `CCC(Sc1nc2nccnc2c(=O)n1Cc1ccccc1Cl)C(=O)NC1CCCCC1` (configuration not stated) it is 99%.
The figure for `COc1ccc(OCCCCn2c(-c3ccc(Cl)cc3)nc3ccccc3c2=O)cc1` is 34% (active); for `O=C(Cc1ccc(F)cc1)NCCc1csc(-c2cccc(F)c2)n1` it is 88%; for `CC1CCCCN1C(=O)c1cc(-c2ccc(Br)cc2)on1` (configuration not stated) it is 66%.
Next, `COc1ccc(OC)c(CNC(=O)c2nn(C)c3c2CS(=O)(=O)c2ccccc2-3)c1`: 74%.
On to `Cc1ccc(CNC(=O)CSc2nc(=O)[nH]c3c2CCCC3)cc1`, for which the survival is 76%.
Take `O=c1oc2ccc3ccccc3c2cc1-c1nnc(Nc2ccc(F)cc2)s1`: the survival is 78%.
Next, `COc1cccc(N2C(=O)CSC23C(=O)N(Cc2ccccc2F)c2ccccc23)c1` (configuration not stated): 67%.
Next, `O=C(c1ccc2c(c1)N(Cc1cccc(Cl)c1)C(=O)c1ccccc1S2(=O)=O)N1CCc2ccccc21`: 0% (active).
The figure for `CCOC(=O)c1cc2c(=O)n3ccccc3nc2n(C(C)C)c1=NC(=O)c1c(-c2c(F)cccc2Cl)noc1C` is 151%.
As for `COc1ccc(-c2cc(C(=O)Nc3c(C)nn(Cc4ccc(C)cc4)c3C)no2)cc1OC`, the survival was 60%.
The figure for `Cc1cc(C)cc(S(=O)(=O)Nc2cccc(-c3ccc(N4CCOCC4)nn3)c2)c1` is 86%; for `Cc1cc(C)cc(NC(=O)CSc2nnc(CNC(=O)c3c(F)cccc3Cl)o2)c1` it is 132%; for `COc1ccccc1C(=O)Nc1nc2n(n1)C(c1ccc(F)cc1)C=C(c1ccc(Cl)cc1)N2` (configuration not stated) it is 49%.
The figure for `Cc1cc(Cl)ccc1-n1c(CCC(=O)O)ccc1-c1cccs1` is 47% (active).
Next, `COc1ccc(N2CCN(C(=O)CSc3nnc4c(C)cc5cc6c(cc5n34)OCCO6)CC2)cc1`: 86%; `COc1cc2nc(C3CCC3)n(NC(=O)c3ccco3)c(=O)c2cc1OC`: 82%; `Cc1cc(C)cc(OCC(=O)Nc2cccc(-c3nc4ccccc4[nH]3)c2)c1`: 31% (active).
Turning to `CCOc1ccc(NC(=O)N2CCC(CN3CCCCCC3)CC2)cc1`, the survival was 115%.
Next, `Cc1ccc(C(=O)N2CCC(c3c[nH]c4ccccc34)(c3c[nH]c4ccccc34)CC2)cc1`: 87%; `COc1ccc(Br)cc1CNC(=O)c1cnc2sc(N3CCCC3)nn2c1=O`: 98%; `COC(=O)c1ccccc1NC(=O)CSc1nc(=O)cc(N)n1-c1ccccc1`: 38% (active).
The figure for `CCOc1ccccc1NC(=O)Nc1nnc(N(C)Cc2ccccc2)s1` is 53% (active).
As to `COc1ccc(CC(=O)Nc2cc(-c3cn4cccnc4n3)ccc2OC)cc1`, the survival is 91%.
The figure for `CC(C)CNCC(=O)N(C1CCCCC1)C1CCCCC1` is 116%; for `CN(C(=O)c1cc(-c2ccccc2O)on1)c1ccccc1` it is 40% (active); for `COc1cc(OC)c(N(C)C(=O)CSc2c3c(nc4ccc(Cl)cc24)CCCC3)cc1Cl` it is 33% (active).
The figure for `NC(=O)COc1cccc(-n2cnnn2)c1` is 63%; for `CSc1nsc(NC(=O)Nc2ccccc2C(F)(F)F)n1` it is 13% (active).
The figure for `O=c1[nH]c2cc3c(cc2cc1C(c1nnnn1C1CCCC1)N1CCc2ccccc21)OCCO3` (configuration not stated) is 64%; for `COc1ccc(CC(=O)Nc2sc3c(c2C(=O)Nc2ccccc2)CCCCC3)cc1` it is 68%; for `COc1ccc2c(c1)c1c(c(=O)n(-c3ccc(F)c(Cl)c3)c(=O)n1CC(N)=O)n2C` it is 96%.
`COc1cc(-c2noc(CN3CCN(c4cccc(Cl)c4)CC3)n2)cc(OC)c1OC`: the survival was 77%.
The figure for `CONc1nc(NC(C)(C)C)nc(OCC#N)n1` is 97%.
Next, `Cc1ccc(-c2nnc(SCC(=O)NCc3ccccc3)o2)cc1`: 142%.
Next, `COc1cc(OC)c(NC(=O)C(NS(=O)(=O)c2cccc3nsnc23)c2ccccc2)cc1Cl` (configuration not stated): 60%; `O=C(C1CCC1)N1CCc2cc(S(=O)(=O)NCc3ccc(F)cc3)ccc21`: 93%.
Consider `CCc1ccccc1NC(=O)Cn1c(=O)n(Cc2ccccc2)c(=O)c2c(C)c(C(=O)N(C)C)sc21`, for which the survival was 67%.
The figure for `Cc1ccc(-c2nc3ncccc3o2)cc1NC(=O)c1ccc(-c2ccc(Cl)cc2)o1` is 35% (active).
Next, `CCOc1ccccc1NC(=O)Cn1nnc2sc3c(c2c1=O)CCC(C(C)(C)C)C3` (configuration not stated): 106%.
As to `O=c1oc2cc(Br)ccc2n1CO`, the survival was 105%.
Take `COc1cc(NC(=O)N2c3ccccc3Sc3ccccc32)cc(OC)c1`: the survival was 62%.
Consider `Cc1ccc(OC(=O)c2cc(-c3ccc(Cl)cc3)on2)c(C)c1`, for which the survival was 92%.
The figure for `COc1ccc(-c2noc(-c3ccc(N4CCCC4)c([N+](=O)[O-])c3)n2)cc1OC` is 59%.
Next, `O=C(CN1CCC(C(=O)c2ccc(F)cc2)CC1)Nc1ccccc1`: 83%; `CCOc1ccccc1C(=O)Nc1ccccc1`: 65%.
For the compound `Cc1sc2c(c1C)c(=O)n(CCc1ccccc1)c(=O)n2Cc1ccc(F)cc1`, the survival is 52%.
In the case of `CCOC(=O)c1c(NC(=O)CC)sc(C(=O)OC)c1C`, the survival was 75%.
The figure for `Cc1ccc(-c2noc(CNS(=O)(=O)c3ccc(F)cc3)n2)cc1` is 81%.
Next, `Cc1cccc(N2C(=O)CS/C2=N/NC(=O)c2cccc(Cl)c2)c1`: 97%; `Cn1c(=O)n(C)c2cc(N3CCOCC3)c(NC(=O)c3ccccc3Br)cc21`: 82%.
Next, `Cc1[nH]c2ccc(Br)cc2c1CCNC(=O)c1cc2ccccc2oc1=O`: 32% (active); `CCOc1ccc(NC(=O)CSc2nc3ccccc3nc2N2CCOCC2)cc1`: 87%; `O=C(C1CC(c2ccccc2O)=NO1)N1CCCC1` (configuration not stated): 91%.
Regarding `Cc1ccc2c(c1)N(CC(=O)NCCc1ccccc1)C(=O)CO2`, the survival was 45%.
The figure for `Cc1cccc(N2CCN(C(=O)c3cnn(-c4cccc(Cl)c4C)c3C3CCNCC3)CC2)c1C` is 80%; for `CCOC(=O)Cn1c(=O)oc2cc(S(=O)(=O)N3CCN(c4cccc(Cl)c4)CC3)ccc21` it is 65%.
Turning to `CCCN(CCC)S(=O)(=O)c1ccc(C(=O)Nc2cccc(-c3nc4ccccc4[nH]3)c2)cc1`, the survival was 99%.
As for `CCN(c1ccccc1)S(=O)(=O)c1nnc(NC(=O)c2ccccc2)s1`, the survival was 38% (active).
Consider `COc1ccc(-c2nc3ccccc3o2)cc1NC(=O)C(C)(C)Oc1ccc(Br)cc1`, for which the survival was 4% (active).

Source of the values: PubChem BioAssay AID463173 (ICCB-Longwood Screening Facility, Harvard Medical School, 2010).
